HPGD block: HPGD (human) dehydrogenase inhibition; P15428; purified HPGD, NADH fluorescence kinetic, PGE2 substrate; Potency, µM, usual class: inhibitors; 150,000 tested, 4.3% active; active = well fitted inhibition curve with a large enough effect, not every such curve was filed as active; inconclusive = small, poorly fitted or top-dose-only effect, or another doubt; inactive = no such curve, though single readings can be large or run the other way
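NADH formation kinetics: reaction with 30 uM PGE2 and 1 mM NAD+ (final), 20 nM enzyme, Tris-HCl pH 8 with Tween 20, after 15 min compound preincubation at room temperature. Fluorescence change, last versus first of five reads.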
ALDH1A1 block: ALDH1A1 (human) enzyme inhibition; 220,000 tested, 7.3% active; Potency, µM (series often up to 75.3 µM), hits mostly inhibitors; P00352; Purified ALDH1A1, NADH fluorescence, propionaldehyde substrate; active = well fitted inhibition curve with a large enough effect, not every such curve was filed as active; inconclusive = small, poorly fitted or top-dose-only effect, or another doubt; inactive = no such curve, though single readings can be large or run the other way
HTT ATP protect: protects HTT-Q103 PC12 cells, measured by ATP; PC12 HTT-Q103 induced, cytoprotection, ATP luminescence, 40 h; Potency, µM (top dose mostly 56.4 µM), usual class: activators; 230,000 tested, 0.14% active; note: nearly all actives have a fitted effect of over 45% in size
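Readout: ATPlite luminescence (ATP level). Model: stable PC12, inducible Htt exon1 Q103-GFP. Inducer: tebufenozide, 100 nM final. Compounds: dose series. No G418 in medium.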
KDM4E inh: JMJD2E (human) inhibition; B2RXH2; JMJD2E catalytic domain, FDH-coupled NADH fluorescence (FDH is formaldehyde dehydrogenase); Potency, µM (top dose mostly 57.1 µM), hits mostly inhibitors; 230,000 tested, 1.6% active; AID 2147; active = well fitted inhibition curve with a large enough effect, not every such curve was filed as active; inconclusive = small, poorly fitted or top-dose-only effect, or another doubt; inactive = no such curve, though single readings can be large or run the other way; note: nearly all actives have a fitted effect of over 50% in size
CBFb RUNX1 block: blocks binding between human CBF-beta and RUNX1. Q01196+Q13951. AlphaScreen CBFb-His/RUNX1-biotin binding, biochemical. Potency, µM (series often up to 59.8 µM), hits mostly inhibitors. 230,000 tested, under 10 active
Target sequence (Q01196 whole entry, looked up): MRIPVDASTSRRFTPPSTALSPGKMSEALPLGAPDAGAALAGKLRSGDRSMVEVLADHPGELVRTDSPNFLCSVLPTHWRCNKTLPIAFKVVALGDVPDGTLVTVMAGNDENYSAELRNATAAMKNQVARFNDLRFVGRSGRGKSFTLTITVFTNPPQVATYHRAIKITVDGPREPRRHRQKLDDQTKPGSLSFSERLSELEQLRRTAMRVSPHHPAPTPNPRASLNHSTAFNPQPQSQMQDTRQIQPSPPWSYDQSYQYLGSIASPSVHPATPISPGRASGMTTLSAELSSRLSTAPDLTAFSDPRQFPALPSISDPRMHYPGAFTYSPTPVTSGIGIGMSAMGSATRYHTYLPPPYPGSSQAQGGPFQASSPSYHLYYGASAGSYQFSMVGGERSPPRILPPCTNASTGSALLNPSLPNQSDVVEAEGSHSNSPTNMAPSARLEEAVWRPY
Target sequence (Q13951 whole entry, looked up): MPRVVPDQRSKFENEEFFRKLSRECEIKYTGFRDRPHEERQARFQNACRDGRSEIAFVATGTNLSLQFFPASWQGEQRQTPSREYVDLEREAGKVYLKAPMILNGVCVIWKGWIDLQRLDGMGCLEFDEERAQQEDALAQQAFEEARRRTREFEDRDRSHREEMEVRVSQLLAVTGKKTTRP
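Compounds were screened at multiple concentrations against a preformed CBF-beta(His)/RUNX1(biotin) complex (30 nM of each) for 15 min at room temperature, followed by 90 min with nickel and streptavidin beads and AlphaScreen reading.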
HttQ103 aggreg: mutant huntingtin aggregation inhibition | PC12 HttQ103-GFP aggregates, Acumen cytometry, 40 h | Potency, µM (top dose mostly 46.1 µM), actives largely listed as inhibitors | 220,000 tested, 1.1% active | AID 1688; note: nearly all actives have a fitted effect of over 60% in size
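PC12 cells stably carrying ecdysone-inducible HTT exon 1 Q103–GFP were induced with tebufenozide (100 nM final) and treated with library compounds in titration. GFP aggregates in lysates were counted by laser scanning cytometry.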
Large screens that a line does not name were inactive. In the library only some 9.8% were active in any assay of this set; here they are far more common. Unless noted, calls come from the whole dose curve; as a rule, active = well fitted curve in the direction sought with a large enough effect; inconclusive = small, poorly fitted or top-dose-only effect, or another doubt; inactive = no such curve, though single readings can be large; an effect the other way counts as inactive or inconclusive.

C[C@@H]1C(=O)N(C)C(=O)c2nc[nH]c21	none (no result: HPGD block, ALDH1A1 block, KDM4E inh, CBFb RUNX1 block, HttQ103 aggreg)
Oc1cccc2ccc(Nc3ccccn3)nc12	KDM4E inh inconclusive, HttQ103 aggreg 3.5µM (no result: CBFb RUNX1 block)
COc1ccc(Br)cc1CNc1ccc2[nH]c(=O)[nH]c2c1	KDM4E inh inconclusive, CBFb RUNX1 block inconclusive (no result: HPGD block)
FC(F)Oc1cccc(NC(=S)N2CCN(c3ccccn3)CC2)c1	none (no result: HPGD block)
COc1ccc(C(=O)O/N=C2\CCS(=O)(=O)c3sccc32)cc1	none (no result: HPGD block)
COc1ccc2ccccc2c1/C=N/NC(=S)Nc1cc(S(=O)(=O)N2CCOCC2)ccc1N1CCOCC1	KDM4E inh inconclusive
Cc1ccc(N(CCC#N)C(=O)CCl)cc1C	ALDH1A1 block 0.35µM
Cc1ccnc(NC(c2ccsc2)c2ccc3ccc(C)nc3c2O)c1 (stereo unspecified)	ALDH1A1 block 25µM, KDM4E inh inconclusive (no result: HPGD block)
COC(=O)c1c(NC(=O)CSc2nnnn2-c2ccccc2)sc2c1CCC(C(C)(C)C)C2 (stereo unspecified)	ALDH1A1 block 13µM
Cc1ccc(C)c(/C=C(\C(=O)O)c2ccc(S(=O)(=O)N3CCCCC3)s2)c1	ALDH1A1 block inconclusive (no result: HPGD block)
CCCOC(=S)N/C(=N\S(=O)(=O)c1ccccc1)c1ccccc1	HPGD block 28.2µM, ALDH1A1 block 14.1µM, HttQ103 aggreg inconclusive
O=C(NCCc1cn2ccsc2n1)C1CCCCC1	none
COc1ccc(CCc2nnc(CCC(=O)N(C)Cc3ccnc4ccccc34)o2)cc1	none (no result: HPGD block)
Cc1c(-c2ccccc2)nc2ccccc2c1C(=O)NCc1cccs1	HPGD block inconclusive, ALDH1A1 block 14µM
N#CCSc1nc2cc(C(=O)N3CCC(C(N)=O)CC3)ccc2c2nc3ccccc3n12	ALDH1A1 block 28µM
Cc1nnc(N2CCOCC2)c2nn(-c3cccc(Cl)c3)c(C)c12	KDM4E inh inconclusive
COc1cccc(-c2cncnc2NCCc2cnc[nH]2)c1	HTT ATP protect inconclusive (no result: CBFb RUNX1 block, HttQ103 aggreg)
CCCS(=O)(=O)c1nc(S(=O)(=O)c2ccc(C)cc2)c(N2CCc3ccccc3C2)s1	ALDH1A1 block 1.4µM
NS(=O)(=O)c1ccc(NC=C2C(=O)OC3(CCCCC3)OC2=O)cc1	HPGD block 35µM, ALDH1A1 block 1.9µM
CC1CCN(CC[S-])CC1.O.O.[Cl][Pt]	none (no result: KDM4E inh, CBFb RUNX1 block, HttQ103 aggreg)
CCCC(=O)NC(c1ccc(OC)c(OC)c1)c1cc(Cl)c2cccnc2c1O (stereo unspecified)	KDM4E inh 18µM (no result: HPGD block, HTT ATP protect, HttQ103 aggreg)
O=C(Nc1ccccc1)C1=C[C@H](c2ccc3c(c2)OCO3)C[C@H](OCc2ccc(CO)cc2)O1	ALDH1A1 block 28.2µM, KDM4E inh inconclusive (no result: HPGD block)
O=C(Nc1ccccc1)N1CC[C@@]2(CCCN(C(=O)c3cc(C(F)(F)F)cc(C(F)(F)F)c3)C2)C1	none (no result: KDM4E inh, CBFb RUNX1 block, HttQ103 aggreg)
Cc1ccc(C(CC(=O)N2CCCC2)c2ccccc2)c(O)c1C (stereo unspecified)	HPGD block 7.9µM
CC(=O)/C(=N/Nc1ccccc1C)N1CCOCC1	ALDH1A1 block 18µM
C=CCn1c(=O)/c(=C/c2cc(OC)c(OC)c(OC)c2)s/c1=C(/C#N)c1nc2ccccc2n1C	ALDH1A1 block 1.4µM
Cc1cc2c(c(=O)n1Cc1ccco1)C(c1cccnc1)C(C#N)=C(N)O2 (stereo unspecified)	ALDH1A1 block 7.5µM
COc1ccccc1C(=O)NCC(=O)OC(C)C(=O)NC(=O)NC1CCCCC1 (stereo unspecified)	none
COC(=O)[C@H](COC(C)(C)C)NC(=O)O[C@@H]1Cc2cc(OC)ccc2O[C@H]1c1cccc(OC)c1	none (no result: HttQ103 aggreg)
COc1ccc(-c2nc(NC(=O)C3=NN(c4cccc(C)c4)C(=O)CC3)sc2C)cc1	none (no result: HPGD block)
O=C(Nc1ccc(O)c2c(=O)cc(-c3ccccc3Cl)oc12)c1ccc(Br)cc1	HPGD block 1.1µM, HTT ATP protect inconclusive (no result: KDM4E inh, HttQ103 aggreg)
CC(C)CNC(=O)C1CCN(Cc2ccc(OCc3ccccc3)cc2)CC1	none
CC1CN(c2ccc(Oc3ccccc3)cc2)c2nc3c(c(=O)[nH]c(=O)n3C)n2C1 (stereo unspecified)	HPGD block 35µM
NC(=S)SCCC(=O)O	none (no result: KDM4E inh, CBFb RUNX1 block, HttQ103 aggreg)
O=C(Cc1ccccc1)n1nc(-c2ccco2)nc1SCc1ccccc1	HPGD block 4.5µM, ALDH1A1 block inconclusive
COC(=O)C1=C(C)NC(=O)NC1c1ccc(-c2ccccc2Cl)o1 (stereo unspecified)	ALDH1A1 block 10µM (no result: HPGD block)
O=C(CSc1nnc(CN2CCOCC2)n1-c1ccccc1)N1CCc2ccccc21	ALDH1A1 block 7.9µM
C/C(=N\NC(=S)NC1CCCCC1)c1ccccc1	none
Cn1ncc(Cl)c(Oc2ccc(C(C)(C)C)cc2)c1=O	HPGD block inconclusive
Cc1ccccc1CNC(=O)CC1C(=O)NCCN1Cc1c(F)cccc1Cl (stereo unspecified)	ALDH1A1 block inconclusive (no result: HPGD block)
CCc1cc(C(=O)NNC(=S)Nc2ccccc2C)cs1	ALDH1A1 block 25.1µM
COCC(=O)N1CCC2(CC1)CN(Cc1nccs1)C2	none (no result: KDM4E inh, CBFb RUNX1 block, HttQ103 aggreg)
O=C(C[n+]1cnn(CC(=O)c2ccc(Cl)cc2Cl)c1)c1ccc([N+](=O)[O-])cc1	ALDH1A1 block 20µM, KDM4E inh inconclusive
Nc1ccc(C(=O)C(=O)c2ccc(N)cc2)cc1	none (no result: HPGD block, ALDH1A1 block)
Cc1cc(CC(C)CC(C)(C)C)n(O)c(=O)c1 (stereo unspecified)	none (no result: HPGD block, ALDH1A1 block, KDM4E inh, CBFb RUNX1 block)
C=CCSC1=C(C#N)C(c2ccccc2Cl)C(C(=O)c2cccs2)C(O)(C(F)(F)F)N1 (stereo unspecified)	ALDH1A1 block 14µM
S=c1[nH]nc(-c2ccncc2)n1/N=C/c1cccc2ccccc12	HPGD block 0.316µM
COc1ccccc1C(=O)Nc1ccc2c(c1)OCO2	none
CSc1nnc(Cn2c(=O)sc3ccccc32)n1CCc1ccccc1	none
CC/C(=N\NC(=O)c1ccc(N(C)C)cc1)c1ccccc1	ALDH1A1 block 28µM (no result: HTT ATP protect)
COc1ccccc1NC(=O)NCc1nc(-c2ccc(C(F)(F)F)cc2)no1	none (no result: HPGD block, ALDH1A1 block)
COc1ccc(OCCSc2nnnn2C2CCCCC2)cc1	ALDH1A1 block 22.4µM
CCOC(=O)CSc1nc(N2CCOCC2)c2c(c1C#N)CC(C)(C)N(C)C2	ALDH1A1 block 18µM, KDM4E inh inconclusive (no result: HPGD block)
Cc1cc(=O)c2n(Cc3ccc(Cl)cc3)nc[n+]2[nH]1	ALDH1A1 block 20µM
CC1c2cccc(O)c2C(O)=C2C(=O)[C@]3(O)C(O)=C(C(N)=O)C(=O)C(N(C)C)C3C(O)C21 (stereo partly specified)	KDM4E inh inconclusive (no result: HttQ103 aggreg)
CC(C)CNS(=O)(=O)c1ccc(NC(=O)Cn2nc(-c3ccc(F)cc3)ccc2=O)cc1	HPGD block 7.9µM
CC[n+]1c(/C=C/C=C/N(C(C)=O)c2ccccc2)sc2ccccc21	ALDH1A1 block 3.5µM
